This passage reports growth results from PubChem BioAssay (NCI).

This is part of a sample that, as a whole, favours compounds with a hit. Of some 83,000 tested, about 20% had one in any assay.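 Step 1: grow cells in 96-well plates. Step 2: add test compound at a single concentration. Step 3: incubate 48 h. Step 4: record percent growth.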 Values without a mark were called inactive. Active and inactive are the calls of the source. How the source made its calls: active means growth percent below 10; inactive means the rest.

Test systems include NCI-H322M lung; RXF 393 renal; ACHN renal; SR leukemia; OVCAR-4 ovarian; BT-549 breast; MDA-MB-435 melanoma; SW-620 colon; MCF7 breast; HCC-2998 colon; NCI-H522 lung; SK-MEL-28 melanoma; HCT-116 colon; HOP-92 NSCLC; CCRF-CEM leukemia; T-47D breast; KM12 colon; SK-MEL-5 melanoma.
What all share (experiment): NCI-60 one-dose screen, 48 h (100 = growth as untreated, 0 = no growth, -100 = all killed)
Holding throughout (conditions): 10 µM

In the case of `O=C(CSc1nc2ccccc2c(=O)n1-c1ccc(Cl)cc1)Nc1ccc(-c2nc3ccc([N+](=O)[O-])cc3[nH]2)cc1`, the growth in the test on NCI-H322M lung is 72.4%; with RXF 393 renal, -5.28% (active); in the test on ACHN renal, 45.5%; in the test on SR leukemia, 38.2%; with OVCAR-4 ovarian, -12.1% (active); with BT-549 breast, -2.07% (active). Moreover, the growth in the test with MDA-MB-435 melanoma was 39.6%; in the test with SW-620 colon, 64.2%; with MCF7 breast it was 20.9%; in the test with HCC-2998 colon, 12.1%.

As to `O=C(Nc1ccc(OCc2ccc(F)cc2)cc1)Nc1ccc(Cl)c(C(F)(F)F)c1`, the growth was 21.9% in the test on NCI-H322M lung; -20.8% (active) with NCI-H522 lung; -24.3% (active) in the test with RXF 393 renal; 31.4% in the test with SK-MEL-28 melanoma; 19% with OVCAR-4 ovarian; -15.9% (active) in the test on BT-549 breast. The growth in the test on MDA-MB-435 melanoma was -12.4% (active); in the test with SW-620 colon, 22.3%; with MCF7 breast, 3.2% (active); in the test with HCT-116 colon, 4.96% (active); with HCC-2998 colon, 1.98% (active).

With `CCOC(=O)c1ccc(NC(=O)CSC(CC(=O)c2sc(Nc3ccccn3)nc2C)c2ccccc2F)cc1` (configuration not stated), the growth with HOP-92 NSCLC is -14.5% (active); with NCI-H522 lung, -22.7% (active); with RXF 393 renal, -12.1% (active); with SK-MEL-28 melanoma, 33.3%; in the test on ACHN renal, 12.1%; in the test on CCRF-CEM leukemia, 3.92% (active). The growth is 41.1% with OVCAR-4 ovarian; 13.1% with T-47D breast; -9.95% (active) in the test with BT-549 breast; -10.7% (active) with MDA-MB-435 melanoma; 0.242% (active) in the test on SW-620 colon; -17.3% (active) with MCF7 breast. For the same compound, the values for the growth with HCT-116 colon and with HCC-2998 colon were 1.05% (active) and -7.21% (active), respectively.

Turning to `COc1ccc(Cc2nn(CC(=O)N/N=C/c3ccc([N+](=O)[O-])cc3)c(=O)c3c(C)noc23)cc1`, the growth is 78.6% with NCI-H322M lung; 91.6% in the test on HOP-92 NSCLC; 55.5% with RXF 393 renal; 47.7% with ACHN renal; 69.5% in the test on CCRF-CEM leukemia; 1.77% (active) in the test on OVCAR-4 ovarian. Also, the growth in the test on T-47D breast was 73.5%; in the test with BT-549 breast it was 87.4%; in the test with MDA-MB-435 melanoma, 71.7%; with SW-620 colon it was 60.9%; in the test with MCF7 breast it was 55%; in the test on HCC-2998 colon, 105%.

As to `C#C[C@]1(O)CC[C@H]2[C@@H]3CC=C4c5sc(Nc6cc(C)cc(C)n6)nc5CC[C@]4(C)[C@H]3CC[C@@]21C`, the growth with NCI-H322M lung is 14.7%; in the test on HOP-92 NSCLC it was -22.2% (active); in the test on RXF 393 renal, -40% (active); in the test on SK-MEL-28 melanoma, -56.8% (active); in the test on CCRF-CEM leukemia it was 5% (active); in the test on OVCAR-4 ovarian, 25.6%. The growth in the test with T-47D breast is -35.6% (active); with BT-549 breast, -50.4% (active); in the test on MDA-MB-435 melanoma, -6.28% (active); with SW-620 colon it was -86.9% (active); with MCF7 breast, -89.7% (active); with HCC-2998 colon it was 1.37% (active). The growth with KM12 colon is -16.7% (active).

In the case of `O=C(c1ccc(F)cc1)C(c1c[nH]c2ccccc12)c1c[nH]c2ccccc12`, the growth is 90.5% with NCI-H322M lung; 90.5% in the test on HOP-92 NSCLC; 50.7% in the test with NCI-H522 lung; 40.3% in the test on RXF 393 renal; 89.8% in the test with SK-MEL-5 melanoma; 63.6% in the test on SK-MEL-28 melanoma. The growth in the test with ACHN renal was 39.4%; in the test on CCRF-CEM leukemia it was 3.4% (active); in the test on OVCAR-4 ovarian, 55.9%; with BT-549 breast, 71.4%; with MDA-MB-435 melanoma it was 58.4%; with SW-620 colon, 5.23% (active). Further, the growth in the test on MCF7 breast is 15.2%; in the test with HCC-2998 colon, 82.9%.

Take `Fc1ccc(/C=C/c2nc3ccccc3n3c(-c4ccc(Cl)cc4)nnc23)cc1`: the growth is 67.6% in the test on HOP-92 NSCLC; -81.7% (active) with NCI-H522 lung; 58.8% with RXF 393 renal; 89.1% with SK-MEL-28 melanoma; 0.524% (active) with CCRF-CEM leukemia; -3.04% (active) in the test with SR leukemia. Moreover, the growth in the test on OVCAR-4 ovarian is 69%; in the test on BT-549 breast it was 79.3%; in the test on MDA-MB-435 melanoma, 78.4%; in the test on SW-620 colon, 44.3%; in the test on MCF7 breast, 12.9%; with HCC-2998 colon, 102%.

For the compound `Cn1cc(-c2nnc(N)nc2-c2c[nH]c3ccc(F)cc23)c2cc(Br)cnc21`, the growth with NCI-H322M lung is 79.1%; with HOP-92 NSCLC, 26.4%; with RXF 393 renal, 38.7%; with SK-MEL-5 melanoma, 81.9%; in the test with CCRF-CEM leukemia, 35.4%; with SR leukemia, 9.16% (active). In addition, the growth is 59.6% in the test with OVCAR-4 ovarian; 51.1% in the test on BT-549 breast; 67.2% with MDA-MB-435 melanoma; 68.5% in the test on SW-620 colon; 27.7% in the test with MCF7 breast; 72.8% in the test with HCC-2998 colon.

In the case of `COc1cc2oc(-c3cccc(C(=O)Nc4ccc(Cl)cc4)c3)cc(=O)c2c(OCCNC(=O)[C@@H](N)CO)c1OC`, the growth is -2.3% (active) in the test on HOP-92 NSCLC; -27.9% (active) with NCI-H522 lung; 41.5% in the test with RXF 393 renal; 99.4% with ACHN renal; -37.9% (active) in the test on CCRF-CEM leukemia; -38.1% (active) in the test on SR leukemia. Also, the growth with OVCAR-4 ovarian was 86.7%; in the test on T-47D breast, 31.3%; with BT-549 breast, 58.9%; in the test with MDA-MB-435 melanoma, 15.7%; in the test with SW-620 colon it was -37.7% (active); with MCF7 breast, -51.8% (active). Besides, in the test on HCC-2998 colon, the growth is 20.5%.

As for `COc1ccc(OC)c(-n2cc(C#N)c(N)c2C(=O)c2ccc(Cl)cc2Cl)c1`, the growth in the test on NCI-H322M lung was 76.8%; with HOP-92 NSCLC, 91.6%; in the test on RXF 393 renal, 55.5%; with SK-MEL-28 melanoma, 59%; in the test on ACHN renal, 53.3%; in the test on CCRF-CEM leukemia it was 11.4%. Moreover, the growth with OVCAR-4 ovarian is 86.2%; in the test on BT-549 breast, 48.3%; in the test on MDA-MB-435 melanoma, -37.1% (active); in the test on SW-620 colon, 26.8%; in the test with MCF7 breast, 16.1%; in the test with HCC-2998 colon, 64.8%.

With `CC1(C)CC[C@]2(C(=O)O)CC[C@]3(C)C(=CCC4[C@@]5(C)C[C@@H](O)[C@@H]6OC(c7cccc(F)c7)OC[C@@]6(C)C5CC[C@]43C)C2C1` (some centres not stated), the growth in the test with HOP-92 NSCLC is 41.9%; in the test on NCI-H522 lung, 8.76% (active); in the test with RXF 393 renal it was 67.2%; with SK-MEL-28 melanoma, 66%; in the test on ACHN renal, 17.6%; in the test with CCRF-CEM leukemia, 32%. The growth in the test with SR leukemia is 22.4%; in the test on OVCAR-4 ovarian, 54.6%; with BT-549 breast, 39%; with MDA-MB-435 melanoma, 58.1%; with SW-620 colon, 31%; in the test on MCF7 breast, 21.5%. In addition, the growth with HCC-2998 colon is 37.5%; in the test with KM12 colon it was 21.3%.
